Reference: PubChem BioAssay AID1347145 (National Center for Advancing Translational Sciences (NCATS), 2019)
Results filed as inconclusive are left out. Values without a mark were called inactive. Activity calls are given as the source filed them. The call rests on the fitted dose curve; in most records, active means well fitted inhibition curve with a large enough effect; inconclusive means small, poorly fitted or top-dose-only effect; inactive means no such curve, though single readings can be large or run the other way.

What follows are molecules tested against N-terminal Xaa-Pro-Lys N-methyltransferase 1 (Homo sapiens) (UniProt Q9BV86) (assay: qHTS Assay for Inhibitors of N-terminal methyltransferase 1 (NTMT1): MTaseGlo Assay Confirmatory Screen, Round 1). Details: Recombinant NTMT1, MTase-Glo SAH luminescence; series mostly up to 57.1 µM; activity change, negative = inhibition: at the top concentration.
N-terminal Xaa-Pro-Lys N-methyltransferase 1 (Homo sapiens), sequence (Q9BV86 whole entry, looked up): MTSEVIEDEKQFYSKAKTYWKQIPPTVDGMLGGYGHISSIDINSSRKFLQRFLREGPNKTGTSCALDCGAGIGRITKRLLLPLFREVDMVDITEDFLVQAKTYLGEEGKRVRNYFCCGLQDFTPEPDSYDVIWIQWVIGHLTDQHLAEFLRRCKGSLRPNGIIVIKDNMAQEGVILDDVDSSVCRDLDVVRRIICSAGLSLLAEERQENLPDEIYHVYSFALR
Excerpt: Assay Submitter (PI): Rong Huang Ph.D, Purdue University, West Lafayette, IN 47907 The N-terminal methytransferase 1 is the first methyltransferase that methylates protein alpha-N-amines and plays an important role in regulating cell mitosis, chromatin interactions and DNA repair. It is observed to be over-expressed in various cancer patient tissues like malignant melanoma and colorectal cancer tissues. Knockdown of NTMT1 in cancer cells causes cell mitotic defects and enhances sensitivity to DNA damaging chemotherapeutics. […] These critical cellular processes in which NTMT1 is implicated, coupled with emerging links to cellular dysfunction, strengthen the inference that NTMT1 is a compelling novel anticancer target. Progress have been made in understanding the molecular properties of NTMT1 and the biological consequences of protein alpha-N-terminal methylation, but there are no specific small molecule probes available for NTMT1 to fully characterize its MTase activity. To address this unmet need, a panel of assay is created and established to enable quantitative high-throughput screening (qHTS) for novel, potent, and selective small molecule NTMT1 inhibitors. Two orthogonal qHTS that use different reagents (ThioGlo vs. MTaseGlo) are developed for primary robotic screening against the NCATS chemical library of more than 400,000 small molecules. Identified inhibitors are reacquired, validated, and further characterized. MTaseGlo Assay is a luminescence screen that measure the activity of methyltransferases based on the reaction product S-adenosyl homocysteine (SAH). The substrate SAM is converted to SAH upon enzyme activation. MTase-Glo reagent and detection solution convert SAH to ATP and measure the light from the luciferase reaction. […] Early Translation Branch (ETB) National Center for Advancing Translational Sciences (NCATS) National Institute of Health (NIH)
Materials: NTMT1 enzyme, substrate SPKRIA, control peptide RCC1-6 is provided by the Huang laboratory. MTaseGlo Assay: In brief, 3 µL of enzyme mixture (final concentrations of 125 nM and 100 µM for NTMT1 and SAM, respectively) into all wells of a 1,536-well solid-bottom white plate (Greiner Bio One, Monroe, NC). 23 nL of DMSO or Ac-RCC1-10 (final concentration range 234 nM to 143 microM) was transferred via Wako Pin-tool (Wako Automation, Richmond, VA) and incubated (RT) for ~15 minutes. Next, 1 µL of substrate (final concentration 1 µM) or buffer was dispensed, and the reaction proceeded for 30 minutes (RT, protected from light) followed by a 1 microL addition of [5X] MTase-Glo Reagent(R). Samples were incubated (RT, protected from light) for 30 minutes to allow for SAH to be converted to ADP, followed by a 5 microL addition of [1X] MTase-Glo Detection Solution(R) to allow for ADP to be converted to ATP, which was then detected with a luciferase reaction. Samples were centrifuged for 15 seconds at 1,000 RPM's, followed by a RT incubation for 30 minutes. Plates were then read using Luminescence optics on a ViewLux detector. Data were normalized to no-enzyme (0% activity) and no-inhibitor (DMSO; 100%) controls, and the resulting percent inhibition data were fitted to a 4-parameter Hill equation using Graphpad Prism.
Potency means the concentration at half of the fitted maximal effect.

Compound | activity change, negative = inhibition | Potency
Nc1ncnc2c1ncn2[C@@H]1O[C@H](COP(=O)(O)OP(=O)(O)OP(=O)(O)OP(=O)(O)OC[C@@H]2O[C@H](n3cnc4c(N)ncnc43)[C@@H](O)C2O)C(O)[C@H]1O (stereo not given in full) | 850% | 
CC[C@H](C)n1cc(C)c2c(C(=O)NCc3c(C)cc(C)[nH]c3=O)cc(-c3ccc(N4CCNCC4)nc3)cc21 | 7.61% | 
COc1cc2c(NC3CCN(C)CC3)nc(N3CCN(C)CC3)nc2cc1OCCOCCN(C)C | -10.4% | 
COc1cc2c(NC3CCN(C(C)C)CC3)nc(N3CCC(F)(F)CC3)nc2cc1OCCCN1CCCC1 | -1.55% | 
C/C(=C\CNc1ncnc2c1ncn2[C@@H]1O[C@H](CO)[C@@H](O)[C@H]1O)CO | 35.2% | 
Nc1[nH]c(=O)nc2c1ncn2C1OC(CO)C(O)C1O (stereo not given) | 0.715% | 
Nc1ccnc2c1ncn2[C@@H]1O[C@H](CO)[C@@H](O)[C@H]1O |  | 17.2 µM (active)
COc1cc2c(NC3CCN(CC4CCCCC4)CC3)nc(N3CCCCC3)nc2cc1OCCCN1CCCCC1 | -19.2% | 
COc1cc2nc(N3CCN(C(N)=O)CC3)nc(NC3CC3)c2cc1OC | -13.1% | 
Nc1nc(Nc2ccccc2)nc2c1ncn2[C@@H]1O[C@@H](CO)[C@H](O)[C@H]1O | 2.31% | 
OCC1OC(n2cnc3c(NO)ncnc32)C(O)C1O (stereo not given) | 169% | 
OC[C@H]1O[C@@H](n2cnc3c(NCc4ccccc4)ncnc32)[C@H](O)[C@@H]1O | -6.1% | 
CNc1ncnc2c1ncn2[C@@H]1O[C@H](CO)[C@@H](O)[C@@H]1O | 257% [at 27.6 µM] | 
CC(C)(COP(=O)(O)OP(=O)(O)OC[C@H]1O[C@@H](n2cnc3c(N)ncnc32)[C@H](O)[C@@H]1OP(=O)(O)O)[C@H](O)C(=O)NCCC(=O)NCCS | 34% | 
COc1cc2nc(N3CCCCC3)nc(NC3CCN(C)CC3)c2cc1OC | -16.8% | 
COc1cc2nc(N3CCCN(C)CC3)nc(NC3CCCCC3)c2cc1OC | 41.1% | 
COc1cc2c(NC3CCN(C)CC3)nc(N3CCCN(C)CC3)nc2cc1OCCCCN |  | 15.3 µM (active)
C=C1O[C@@](CO)(n2cnc3c(N)ncnc32)[C@H](O)[C@@H]1O | 2.37% | 
NC[C@H]1O[C@@H](n2cnc3c(N)ncnc32)[C@H](O)[C@@H]1O |  | 19.3 µM (active)
CNC(=O)c1cnn(-c2nc(N)c3ncn([C@@H]4O[C@H](CO)[C@@H](O)[C@H]4O)c3n2)c1 | 5.01% | 

Compound | activity change, negative = inhibition | Potency
OC[C@H]1O[C@H](n2cnc3c(NC4CCCC4)nc(Cl)nc32)[C@@H](O)[C@@H]1O | 3.4% | 
O=c1[nH]cnc2c1ncn2[C@@H]1O[C@H](CO)[C@@H](O)[C@H]1O |  | inactive
COc1cc2nc(N3CCN(C)CC3)nc(NCCN(C)C)c2cc1OC | -1.87% | 
NC(=O)c1ccc[n+]([C@@H]2O[C@H](COP(=O)([O-])OP(=O)(O)OC[C@H]3O[C@@H](n4cnc5c(N)ncnc54)[C@H](O)[C@@H]3O)[C@@H](O)[C@H]2O)c1 | 360% [at 19 µM] | 
CNc1ncnc2c1ncn2[C@H]1C[C@H](O)[C@@H](CO)O1 | 7.11% | 
OC[C@H]1O[C@H](n2cnc3c(N[C@H]4CCC[C@@H]4O)ncnc32)[C@H](O)[C@@H]1O | 19.1% | 
O=c1[nH]cnc2c1ncn2C1O[C@H](CO)[C@@H](O)[C@H]1O (stereo not given in full) | 6.52% | 
COc1cc2c(NC3CCN(C)CC3)nc(N3CCCCC3)nc2cc1OCCOCCN1CCCC1 | -17.5% | 
Nc1ncnc2c1ncn2[C@@H]1O[C@H](COP(=O)(O)OP(=O)(O)OP(=O)(O)O)[C@@H](O)[C@H]1O | 2.53% | 
COc1cc2nc(N3CCN(C)CC3)nc(NCCC3CC3)c2cc1OC | -15% | 
OC[C@H]1O[C@@H](n2cnc3c(NC4CCCCC4)ncnc32)[C@H](O)[C@@H]1O | -1.04% | 
COc1cc2c(NC3CCN(C)CC3)nc(N3CCCN(C)CC3)nc2cc1O | 1.05% | 
COc1cc2nc(N3CCOCC3)nc(NC3CCN(C)CC3)c2cc1OC | -13.7% | 
COc1cc2nc(NC3CCN(C)CC3)nc(N3CCCN(C)CC3)c2cc1OC | -9.95% | 
COc1cc2c(NC3CCN(C(C)C)CC3)nc(N3CCCN(C)CC3)nc2cc1OCCCN1CCCC1 | -20.2% | 
Cn1cnc2c(ncn2[C@@H]2O[C@H](CO)[C@@H](O)[C@H]2O)c1=N | 20.8% | 
CNc1ncnc2c1ncn2[C@@H]1O[C@H](COP(=O)(O)O)[C@@H](O)[C@H]1O | 12.3% | 
CCN(CC)c1nc(NC2CCN(C)CC2)c2cc(OC)c(OC)cc2n1 | 0.456% | 
OC[C@@H]1O[C@@H](n2cnc3c(NC4CCCC4)ncnc32)[C@H](O)[C@H]1O | 7.9% | 
C[C@H](Cc1ccccc1)Nc1ncnc2c1ncn2[C@@H]1O[C@H](CO)C(O)[C@H]1O (stereo not given in full) | -5.33% | 
